Results: PubChem BioAssay AID1159580 (chemical genetic matrix, 2015)
Among all 5,500 compounds or so, about 2,000 (36%) were called active. Not shown: some 18% with an inconclusive outcome. Cut-off read from the data, not from the text of the source: active = normalized growth mostly below about 0.91 (no sharp cut-off); inconclusive = no clear call, values can overlap the other calls; inactive = mostly above about 0.92. The list shows a part of the results.

Test: chemical genetic growth profiling, strain panel (AID 1159580);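 note: tested at 20 µM; growth read once vehicle control cultures reached saturation at 30 °C; 1 = growth at the plate median or of vehicle wells; lower values mean less growth of the strain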
Details: S. cerevisiae deletion strains, growth OD
[1] = locus YHR030C, strain SLT2, active compounds read low
[2] = locus YHR079C, strain IRE1, active compounds read low
[3] = locus YJL095W, strain BCK1, active compounds read low
[4] = locus YJR066W, strain TOR1, active compounds read low
[5] = locus YLR113W, strain HOG1, active compounds read low
[6] = locus YNL183C, strain NPR1, active compounds read low
[7] = locus YOR231W, strain MKK1, active compounds read low
[8] = locus YPL256C, strain CLN2, active compounds read low

Measured: normalized growth

Cc1ccc(C(O)(c2ccccc2)c2ccccc2)c2ccccc12
inactive: locus YAR019C, strain CDC15, active compounds read low 0.992 | locus YBL105C, strain PKC1, active compounds read low 0.985 | locus YBR135W, strain CKS1, active compounds read low 0.98 | locus YBR136W, strain MEC1, active compounds read low 0.983 | locus YBR160W, strain CDC28, active compounds read low 0.985 | locus YDL017W, strain CDC7, active compounds read low 0.992 | locus YDL028C, strain MPS1, active compounds read low 0.985 | locus YDL101C, strain DUN1, active compounds read low 0.97 | locus YDL108W, strain KIN28, active compounds read low 0.981 | locus YDL132W, strain cdc53, active compounds read low 0.976 | locus YDL214C, strain PRR2, active compounds read low 0.963 | locus YDR052C, strain DBF4, active compounds read low 0.992 | locus YDR054C, strain cdc34, active compounds read low 0.988 | locus YDR226W, strain ADK1, active compounds read low 0.983 | locus YDR477W, strain SNF1, active compounds read low 0.975 | locus YER123W, strain YCK3, active compounds read low 1 | locus YER133W, strain GLC7, active compounds read low 0.998 | locus YFL009W, strain cdc4, active compounds read low 0.982 | locus YFL029C, strain CAK1, active compounds read low 0.993 | locus YFR003C, strain YPI1, active compounds read low 0.988 | locus YFR019W, strain FAB1, active compounds read low 0.952 | locus YFR028C, strain CDC14, active compounds read low 0.979 | locus YGR040W, strain KSS1, active compounds read low 0.947 | locus YGR052W, strain FMP48, active compounds read low 0.982 | locus YGR092W, strain DBF2, active compounds read low 0.907 | [1] 1.02 | [2] 0.996 | locus YHR082C, strain KSP1, active compounds read low 1 | locus YHR205W, strain SCH9, active compounds read low 0.858 | locus YIL147C, strain SLN1, active compounds read low 0.993 | [3] 0.904 | locus YJL128C, strain PBS2, active compounds read low 0.926 | locus YJL157C, strain FAR1, active compounds read low 0.997 | locus YJR016C, strain ILV3, active compounds read low 0.995 | locus YJR066W, strain TOR1 (second series), active compounds read low 0.963 | [4] 1.01 | locus YKL048C, strain ELM1, active compounds read low 0.965 | locus YKL067W, strain YNK1, active compounds read low 0.975 | locus YKL101W, strain HSL1, active compounds read low 0.953 | locus YKL193C, strain SDS22, active compounds read low 0.989 | locus YKL203C, strain TOR2, active compounds read low 1.01 | [5] 0.936 | locus YLR133W, strain CKI1, active compounds read low 0.949 | locus YLR403W, strain SFP1, active compounds read low 0.916 | locus YML070W, strain DAK1, active compounds read low 0.959 | locus YMR001C, strain CDC5, active compounds read low 0.988 | locus YMR205C, strain PFK2 (second series), active compounds read low 0.976 | locus YMR277W, strain FCP1, active compounds read low 0.991 | locus YNL006W, strain LST8, active compounds read low 0.984 | locus YNL020C, strain ARK1, active compounds read low 0.955 | locus YNL161W, strain CBK1, active compounds read low 0.98 | [6] 0.987 | locus YNL207W, strain RIO2, active compounds read low 0.991 | locus YNL222W, strain SSU72, active compounds read low 0.983 | locus YNL307C, strain MCK1 (second series), active compounds read low 0.904 | locus YOL078W, strain AVO1, active compounds read low 0.979 | locus YOL136C, strain PFK27, active compounds read low 0.929 | locus YOR061W, strain CKA2, active compounds read low 0.979 | locus YOR119C, strain RIO1, active compounds read low 1.05 | [7] 0.966 | locus YOR329C, strain SCD5, active compounds read low 0.992 | locus YPL031C, strain PHO85, active compounds read low 0.983 | locus YPL153C, strain RAD53, active compounds read low 1 | locus YPL204W, strain HRR25, active compounds read low 0.956 | locus YPL209C, strain IPL1, active compounds read low 0.983 | [8] 1.04 | locus YPR025C, strain CCL1, active compounds read low 0.99 | locus YPR106W, strain ISR1, active compounds read low 0.97 | locus YPR111W, strain DBF20, active compounds read low 0.953 | strain NNK1, active compounds read low 0.976 | strain TSCII, active compounds read low 0.982

CCCCCCCCCCCCCCCCCCCCCCO
inactive: [1] 1.08 | [2] 0.973 | [3] 0.989 | [4] 0.967 | [5] 0.965 | [6] 0.916 | [7] 0.99 | [8] 0.99
